Screens: PubChem, National Center for Advancing Translational Sciences (NCATS)
Hits are enriched below; roughly 3.7% of the tested compounds scored in any of these assays.
FMDV inh: High Throughput Screening for Foot and Mouth Disease Virus Antivirals; AID 1159524, 2015; FMDV antiviral cell-based qHTS; hit rate 1.2% among 410,000; Potency, µM (top dose mostly 57.9 µM), inactives show at the highest dose activity change, negative = inhibition, actives largely listed as inhibitors; calls by dose curve; tested in HEK293T cells; further: read-out not given here; nearly all actives have a fitted effect of over 45% in size
Sm TGR inh: qHTS Assay for the Inhibitors of Schistosoma Mansoni Peroxiredoxins. Schistosoma mansoni thioredoxin glutathione reductase (TGR), Q962Y6. Potency, µM (series often up to 114 µM), for the others: at the highest dose activity change, negative = inhibition, usual class: inhibitors. purified TGR, DTNB reduction, TNB absorbance 405 nm. hit rate 3% among 360,000; further: nearly all actives have a fitted effect of over 60% in size
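TGR 20 nM + NADPH 100 uM (dispensed conc.), cpd preinc 15 min RT; start with NADPH (500 uM addition) then DTNB (15 mM addition). Kinetic TNB absorbance, 405 nm filter. Four-parameter Hill fit across titration.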
TbPYK inhibitor: qHTS of Trypanosoma Brucei Inhibitors; pyruvate kinase (Trypanosoma brucei), Q57TT1; hit rate 0.12% among 410,000; Potency, µM (top dose mostly 76.8 µM), for the others: at the top dose activity, negative = inhibition, actives largely listed as inhibitors; TbPYK enzyme, Kinase-Glo Plus ATP luminescence, 45 min; further: nearly all actives have a fitted effect of over 50% in size
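Assay buffer: 50 mM TEA pH 7.2, 100 mM KCl, 10 mM MgCl2, 0.05% BSA, 0.01% Tween-20. Pyruvate kinase from T. brucei plus substrate met compound, then ADP (130 uM final). Luminescence was read post 45 min RT.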
RE007 growth inh: qHTS Assay for Inhibitors of the HIV-1 protein Vpr | S. pombe RE007 Vpr strain, BacTiter-Glo ATP luminescence, 24 h | AID 651644, 2012 | hit rate 0.21% among 360,000 | Potency, µM (series often up to 92.2 µM), inactives show at the highest dose activity change, negative = less growth, actives largely listed as inhibitors; active means well fitted falling curve with a large enough effect; inconclusive means small, poorly fitted or top-dose-only effect; inactive means no such curve, though single readings can be large or run the other way; further: nearly all actives have a fitted effect of over 50% in size
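Fission yeast RE007 carrying one integrated HIV-1 vpr copy, seeded at OD 0.01 in PMG+AL medium with 23 nL pinned compound. Grown 24 h at 30 degrees; viability read by BacTiter-Glo luminescence after 5 min.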
* = called active by the depositor; ? = inconclusive; · = not tested or not shown; ! = a repeat was not active. Unless noted, the call rests on the fitted dose curve; in most records, active means well fitted curve in the direction sought with a large enough effect; inconclusive means small, poorly fitted or top-dose-only effect, or another doubt; inactive means no such curve, though single readings can be large; an effect the other way counts as inactive or inconclusive. On the % scale 0 is the no-effect control and ±100 the full control effect; potency means the concentration at half of the fitted maximal effect.

SMILES	FMDV inh	Sm TGR inh	TbPYK inhibitor	RE007 growth inh
COc1ccc(NC(=O)CSc2nc3ccccc3nc2Cc2ccc(C)cc2)cc1Cl	0%	1%	6%	·
O=C(/C=C/c1ccc(F)cc1)N1CCN(c2ncccn2)CC1	32%	2%	2%	9%
COc1ccc(-c2noc(CN(C(C)C)S(=O)(=O)c3ccc(Br)cc3)n2)cc1	0%	1%	9%	·
CC(=O)Nc1cccc(C(=O)/C=C/c2ccco2)c1	29%	28µM*	-15%	-10%
Cc1cc(C)c2oc(-c3cccc(NC(=O)COc4ccc([N+](=O)[O-])cc4)c3)nc2c1	?	1%	1%	·
CSc1ccccc1NC(=S)Nc1ccc(S(N)(=O)=O)cc1	-6%	22µM*	6%	-8%
CN(C)CCCNCC(=O)c1c(-c2ccccc2)n(C)c2ccccc12	-11%	50µM*	2%	-6%
O=C(CCNS(=O)(=O)c1ccc2c(c1)CCN2C(=O)C1CC1)Nc1ccc(F)cc1F	0%	-35%	-1%	·
COC(=O)c1scc(C)c1NC(=O)Nc1ccccc1	-13%	5%	-4%	-3%
CN1C2CCC1/C(=C/c1ccccn1)C(=O)/C2=C\c1ccccn1	4µM*	-25%	-13%	?
CC(=O)Nc1cc(C(=O)N2CCCC(C)C2)cc2ncn(CCc3ccccn3)c12 (stereo not drawn)	-4%	·	·	·
O=C(c1ccoc1)N1CCN(c2cc(-c3ccco3)nc3cc(-c4ccccc4)nn23)CC1	?	·	-16%	3%
COc1ccccc1-c1cc2nc(-c3ccccc3)cc(N3CCN(C(=O)c4ccoc4)CC3)n2n1	7.9µM*	·	3%	-20%
C=Cc1ccc(Cn2c(C(=O)O)c(CNCCc3ccco3)c3ccc(C)cc32)cc1	-7%	22µM*	-3%	·
Cc1cccc2cc(CN(CC3CCCO3)C(c3nnnn3Cc3ccco3)C(C)C)c(=O)[nH]c12 (stereo not drawn)	0%	50µM*	-10%	-2%
O=C(Nc1cccc(S(=O)(=O)N2CCCCC2)c1)c1ccc2c(=O)n3c(nc2c1)CCCCC3	3.2µM*	-3%	3%	24%
Oc1ccc2ccccc2c1CN1CCOCC1	-14%	0.45µM*	4%	-27%
Cc1ccc(NC2=NCC(=O)N2C2CCCC2)c(C)c1	-22%	22µM*	1%	-8%
O=C(Nc1ccc(Nc2ccccc2)cc1)c1ccc(Cl)cc1	4%	·	3%	-15%
Cc1c(C(=O)N2CCCC2)sc2ncnc(NCCc3ccccn3)c12	-4%	·	·	·
Cc1ccc(CCNC(=O)C2CCCN(C(=O)c3cc4sccc4n3C)C2)cc1 (stereo not drawn)	·	-9%	8.9µM*	6%
Cc1ccc(CN2C(=O)N/C(=C/c3ccc(-c4ccc(C(=O)O)cc4)o3)C2=O)cc1	-11%	?	1%	8%
COc1cc(NC(=O)Cn2ncc(Cl)c(Cl)c2=O)c(C)cc1[N+](=O)[O-]	13µM*	40µM*	0%	-4%
CCN1CCOC(CC(=O)Nc2cccc([N+](=O)[O-])c2)C1=O (stereo not drawn)	-5%	11µM*	3%	?
Cc1cc(C)n(-c2cccc(C(=O)NCC3Cc4cccc(-c5ccccn5)c4O3)c2)n1 (stereo not drawn)	-28%	·	·	·
SMILES	FMDV inh	Sm TGR inh	TbPYK inhibitor	RE007 growth inh
COCCNC(=O)c1cn(C2CCN(C3CCCC3)CC2)nn1	-2%	·	·	·
O=C(O)[C@@H](O)[C@@H](O)[C@H](O)[C@H](O)CO	·	·	2%	·
N#CC1=C(SCC(=O)Nc2ccc(C(=O)O)cc2)NC(=O)CC1c1ccco1 (stereo not drawn)	-12%	35µM*	-20%	-2%
CCc1ccc(-c2nc(CS(=O)CC(=O)NCCCN3CCOCC3)c(C)o2)cc1 (stereo not drawn)	?	35µM*	-2%	11%
COc1cccc(CN2CCN(Cc3ccc(O)c(OC)c3)CC2CCO)c1 (stereo not drawn)	5%	35µM*	-5%	-5%
COc1ccccc1NC(=O)C1=C(C)Nc2ncnn2C1c1ccccn1 (stereo not drawn)	9%	5%	0%	·
O=C(CN1CCN(Cc2ccccc2Cl)CC1)N/N=C/C=C/c1ccco1	-17%	20µM*	-1%	?
Oc1cc2c(cc1CN1CCN(c3ccc(F)cc3)CC1)OCO2	-27%	2.5µM*	2%	-26%
CCOc1ccc(N2C(=O)CC(NCCNc3ccc([N+](=O)[O-])cn3)C2=O)cc1 (stereo not drawn)	-21%	7.1µM*	-1%	-19%
O=C1C(c2cc(=O)c3ccccc3[nH]2)=C(O)c2ccccc21	-12%	4%	8.9µM*	-21%
Cc1nn(-c2ccccc2)c2nc(C(Cl)(Cl)Cl)[nH]c(=O)c12	?	13µM*	-5%	18%
CCc1ccc(CN(Cc2cn[nH]c2-c2ccc(OC)cc2)C(=O)Nc2ccc(C)c(F)c2)cc1	?	23%	0%	·
O=C(NCc1cccc(Cl)c1)c1cccc(OC2CCN(C(=O)C3CC3)CC2)c1	16µM*	1%	2%	4%
COCCn1c(-c2cccs2)csc1=Nc1cccnc1	22µM*	-25%	?	5%
CCOc1ccc(CCNC(=O)c2ccc(CS(=O)Cc3ccc(Cl)cc3)o2)cc1 (stereo not drawn)	?	28µM*!	10%	-9%
Cc1ccc(CNC(=O)CSc2nc(=O)[nH]c3c2CCCC3)cc1	-10%	7%	-3%	·
COc1ccc(CN(C)Cc2nc(Cc3cccc(F)c3)no2)c2cccnc12	10µM*	-28%	2%	8%
COc1cccc(CN2CCNC(=O)C2CC(=O)NC2CCCCC2)c1OC (stereo not drawn)	16%	45µM*	24%	10%
O=C(O)c1cccc(Cn2c(Cl)c(/C=N/NC(=O)c3cc4ccccc4cc3O)sc2=O)c1	-21%	32µM*	0%	-7%
O=C1c2cccc(OCC(=O)N3CCCc4ccccc43)c2CCN1Cc1ccc(F)cc1	20µM*	-2%	3%	-11%
CC(C(O)c1ccccc1)N(C)CCOC(c1ccccc1)c1ccccc1 (stereo not drawn)	·	·	-2%	·
COc1ccc2c(c1)OC(C)CN(CCNC(=O)c1csc(-c3cccs3)n1)C2 (stereo not drawn)	-3%	·	·	·
O=C(CCn1c(=O)oc2ccccc21)N1CCCCCC1	35%	-12%	2%	-17%
Cc1ccc(NCc2n[nH]c(=S)n2-c2cccc(Cl)c2)cc1	-14%	6%	3.5µM*	-8%
Cn1cccc1C(=O)N1CCC2(CC1)CCN(c1ncccn1)CC2	?	·	-5%	·
O=c1cc(-c2ccccc2)[nH]c2ccccc12	-12%	8%	-5%	?
